Growth inhibition data for 40 compounds are collected here from PubChem BioAssay (NCI).

Compounds without any hit were thinned out: in the full panel of roughly 79,000, 15% have a hit. Activity calls are given as the source filed them. Cut-off read from the data, not from the text of the source: active = growth inhibition above about 70%; inactive = the rest.

The first assay can be described thus: NCI Yeast Anticancer Drug Screen. Data for the bub3 strain (AID 167). Conditions: S. cerevisiae bub3 mutant strain, at 50.0 µM, stronger effect = higher value. An outline of the steps: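 Whole-cell yeast assay. The mutant strain was incubated with compounds, and growth inhibition was determined by comparison with vehicle-treated cells.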
For `Cc1cc(=O)c2cc3ccc4cccc5ccc(c2[nH]1)c3c45`, the growth inhibition is -6.85% (inactive).
As to `CCC1CC(=O)NC(=O)NC1=O` (stereo not given), the growth inhibition is 7.2% (inactive).
On the same count and under the same terms, the value for `Cc1c(-c2ccccc2)[nH]n(C2=NCCN2)c1=O` was -15.5% (inactive); that for `CC(C)OP(=O)(OC(C)C)C1C(P(=O)(OC(C)C)OC(C)C)C(F)(F)C1(F)F` (stereo not given) was -2% (inactive).
Same read-out and setting: the result for `COC(=O)CN(c1c(C)cc(C)c(N)c1C)S(=O)(=O)c1ccccc1` reads -11.3% (inactive); that for `O=S(=O)(Oc1cccc2ccccc12)c1ccc(Br)cc1`, 30.7% (inactive).
The same measure, in the same setting: the result for `COC(=O)C1(C2CCc3cc(OC)ccc3C2=O)NC(=S)NC(=O)C1C#N` (stereo not given) reads -21.1% (inactive); that for `O=C1O/C(=C(\Br)c2ccc([N+](=O)[O-])cc2)c2ccccc21`, -5.9% (inactive).
As for `Cn1nnc2c(C(N)=O)ncn2c1=O`, the growth inhibition was -26.6% (inactive).
The same measure, in the same setting: the result for `N#Cc1c(-c2ccccc2)cn2c1[nH]c(=O)c1ccccc12` reads -17.9% (inactive); that for `O=C1OC(c2ccc(Cl)cc2)=N/C1=C\c1c(Cl)cccc1Cl`, 5.9% (inactive); that for `C=CSC(=S)Sc1ccccc1`, 19% (inactive).
The same measure, in the same setting: the result for `CCC[n+]1cccc(C#N)c1` reads -4.2% (inactive).
The same measure, in the same setting: the value for `CC1(C)C(c2ccccc2)C12CCC1(C2=O)C(c2ccccc2)C1(C)C` (stereo not given) was -16.9% (inactive); that for `CC(O)(c1ccccc1)C1CC1c1ccccc1` (stereo not given) was -12.5% (inactive).
As to `CCC(=O)N1NC(=O)C(CC)(CC)C1=O`, the growth inhibition was -2.3% (inactive).
Same read-out and setting: the value for `CCOC(=O)C1=C(Nc2ccc(Cl)c(Cl)c2)OC/C1=N\NC(=O)Cc1ccccc1` was -11.7% (inactive); that for `COC(=O)C(=O)C1CCc2c(C(=O)OC)nc3[nH]n(-c4ccccc4)c(=O)c3c21` (stereo not given) was 25.1% (inactive).
The same measure, in the same setting: the value for `Cc1cc2n(n1)C(=O)CC(=O)C2` was -1.2% (inactive); that for `O=[N+]([O-])c1ccc(Nc2ccccc2)c2nonc12` was 13.8% (inactive).
For the compound `CCC(CC)C(=O)OCCOc1ccccc1`, the growth inhibition is 19.4% (inactive).
Regarding `c1ccc(CCN(CCc2ccccn2)CCc2ccccn2)nc1`, the growth inhibition was 3% (inactive).
As to `COC(=O)CCC(=O)CC(=O)C1=NS(=O)(=O)c2nc(S(N)(=O)=O)c(Cl)cc2N1`, the growth inhibition was -16.1% (inactive).
On the same count and under the same terms, the result for `O=c1[nH]c(=O)n(C2CC(O)C(CO)O2)cc1C#Cc1ccc(C(F)(F)F)cc1` (stereo not given) reads 19.2% (inactive); that for `O=c1c2n(c(=O)c3n1CCC=3)CCC=2`, -6.85% (inactive).
The same measure, in the same setting: the value for `CCCC(=O)OCc1ccc(Cl)cc1Cl` was 0% (inactive); that for `CC(=O)n1ccc(=O)[nH]c1=O` was -11.9% (inactive).
Still for that read-out and setting: the value for `CCOC(=O)/C(C#N)=C/c1ccc(Cl)cc1` was -34.4% (inactive); that for `COc1ccc(CSc2n[nH]c(=O)[nH]c2=S)cc1` was 4.7% (inactive).
For the compound `CCOC(OCC)C(N)=O`, the growth inhibition is -6.3% (inactive).
On the same count and under the same terms, the result for `CCCCCOc1ccc(C2=C(c3ccccc3)C(=O)C(c3ccccc3)=C2c2ccccc2)cc1` reads -3.15% (inactive); that for `c1cnn([B-]2(n3cccn3)n3ccc[n+]3[B-](n3cccn3)(n3cccn3)n3ccc[n+]32)c1`, 14.1% (inactive); that for `CC(=O)NC1C(SC(=O)NCCCl)OC(COC(C)=O)C(OC(C)=O)C1OC(C)=O` (stereo not given), -27.3% (inactive).
The same measure, in the same setting: the value for `Nc1nc(SCCc2ccccc2)c2[nH]cnc2n1` was -20.4% (inactive).
The same measure, in the same setting: the value for `CC(=O)N(C(=O)CC(=O)NN)c1ccc(Cl)cc1` was 6.95% (inactive); that for `Cc1ccc(CCn2cnc3c(N(CCO)CCO)ncnc32)cc1` was 7.95% (inactive).
For the compound `CCCNC(=O)Nc1ccccc1OCC`, the growth inhibition is 13.2% (inactive).
The same measure, in the same setting: the value for `CC1(CO)CSC(Nc2ccc(F)cc2)=N1` (stereo not given) was 2.4% (inactive).
For the compound `NC(=O)COc1c(Br)cc(Br)cc1Br`, the growth inhibition is -21.4% (inactive).
Still for that read-out and setting: the value for `O=c1c2c(c(=O)c(=O)c1=O)Nc1ccccc1N2` was 10.2% (inactive).

Another assay can be described thus: NCI Yeast Anticancer Drug Screen. Data for the mlh1 rad18 strain (AID 175). The following applies: S. cerevisiae mlh1 rad18 strain growth inhibition; at 50.0 µM; stronger effect = higher value. In outline: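 Genetically defined yeast (DNA repair-deficient) exposed to compounds; growth inhibition determined relative to vehicle.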
Take `Cc1cc(=O)c2cc3ccc4cccc5ccc(c2[nH]1)c3c45`: the growth inhibition was -5.85% (inactive).
The same measure, in the same setting: the result for `CCC1CC(=O)NC(=O)NC1=O` (stereo not given) reads 6.9% (inactive); that for `Cc1c(-c2ccccc2)[nH]n(C2=NCCN2)c1=O`, -25% (inactive).
Same read-out and setting: the value for `CC(C)OP(=O)(OC(C)C)C1C(P(=O)(OC(C)C)OC(C)C)C(F)(F)C1(F)F` (stereo not given) was 14.3% (inactive); that for `COC(=O)CN(c1c(C)cc(C)c(N)c1C)S(=O)(=O)c1ccccc1` was -25.3% (inactive).
On the same count and under the same terms, the result for `O=S(=O)(Oc1cccc2ccccc12)c1ccc(Br)cc1` reads -10.3% (inactive).
In the case of `COC(=O)C1(C2CCc3cc(OC)ccc3C2=O)NC(=S)NC(=O)C1C#N` (stereo not given), the growth inhibition was -6.65% (inactive).
Same read-out and setting: the result for `O=C1O/C(=C(\Br)c2ccc([N+](=O)[O-])cc2)c2ccccc21` reads 1.05% (inactive); that for `Cn1nnc2c(C(N)=O)ncn2c1=O`, -77% (inactive); that for `N#Cc1c(-c2ccccc2)cn2c1[nH]c(=O)c1ccccc12`, 1.05% (inactive).
Turning to `O=C1OC(c2ccc(Cl)cc2)=N/C1=C\c1c(Cl)cccc1Cl`, the growth inhibition was -13.7% (inactive).
Turning to `C=CSC(=S)Sc1ccccc1`, the growth inhibition is 12.9% (inactive).
`CCC[n+]1cccc(C#N)c1`: the growth inhibition was 22.2% (inactive).
Turning to `CC1(C)C(c2ccccc2)C12CCC1(C2=O)C(c2ccccc2)C1(C)C` (stereo not given), the growth inhibition was -52.4% (inactive).
Still for that read-out and setting: the result for `CC(O)(c1ccccc1)C1CC1c1ccccc1` (stereo not given) reads 6.3% (inactive); that for `CCC(=O)N1NC(=O)C(CC)(CC)C1=O`, -35.6% (inactive); that for `CCOC(=O)C1=C(Nc2ccc(Cl)c(Cl)c2)OC/C1=N\NC(=O)Cc1ccccc1`, -35.4% (inactive).
Still for that read-out and setting: the value for `COC(=O)C(=O)C1CCc2c(C(=O)OC)nc3[nH]n(-c4ccccc4)c(=O)c3c21` (stereo not given) was 0.25% (inactive); that for `Cc1cc2n(n1)C(=O)CC(=O)C2` was -3.7% (inactive).
Same read-out and setting: the result for `O=[N+]([O-])c1ccc(Nc2ccccc2)c2nonc12` reads 29.4% (inactive).
For `CCC(CC)C(=O)OCCOc1ccccc1`, the growth inhibition is -1.8% (inactive).
Same read-out and setting: the result for `c1ccc(CCN(CCc2ccccn2)CCc2ccccn2)nc1` reads 18% (inactive); that for `COC(=O)CCC(=O)CC(=O)C1=NS(=O)(=O)c2nc(S(N)(=O)=O)c(Cl)cc2N1`, -1.35% (inactive); that for `O=c1[nH]c(=O)n(C2CC(O)C(CO)O2)cc1C#Cc1ccc(C(F)(F)F)cc1` (stereo not given), -13.7% (inactive).
The same measure, in the same setting: the value for `O=c1c2n(c(=O)c3n1CCC=3)CCC=2` was 9.35% (inactive); that for `CCCC(=O)OCc1ccc(Cl)cc1Cl` was 13.9% (inactive); that for `CC(=O)n1ccc(=O)[nH]c1=O` was 16.4% (inactive).
As for `CCOC(=O)/C(C#N)=C/c1ccc(Cl)cc1`, the growth inhibition is -0.65% (inactive).
On the same count and under the same terms, the value for `COc1ccc(CSc2n[nH]c(=O)[nH]c2=S)cc1` was 38.4% (inactive); that for `CCOC(OCC)C(N)=O` was 2.65% (inactive); that for `CCCCCOc1ccc(C2=C(c3ccccc3)C(=O)C(c3ccccc3)=C2c2ccccc2)cc1` was 23.4% (inactive).
Same read-out and setting: the value for `c1cnn([B-]2(n3cccn3)n3ccc[n+]3[B-](n3cccn3)(n3cccn3)n3ccc[n+]32)c1` was -4.05% (inactive); that for `CC(=O)NC1C(SC(=O)NCCCl)OC(COC(C)=O)C(OC(C)=O)C1OC(C)=O` (stereo not given) was -4.3% (inactive).
Same read-out and setting: the result for `Nc1nc(SCCc2ccccc2)c2[nH]cnc2n1` reads 7% (inactive).
Regarding `CC(=O)N(C(=O)CC(=O)NN)c1ccc(Cl)cc1`, the growth inhibition is 26% (inactive).
Still for that read-out and setting: the result for `Cc1ccc(CCn2cnc3c(N(CCO)CCO)ncnc32)cc1` reads -9.6% (inactive).
The same measure, in the same setting: the result for `CCCNC(=O)Nc1ccccc1OCC` reads -5.25% (inactive); that for `CC1(CO)CSC(Nc2ccc(F)cc2)=N1` (stereo not given), 3.35% (inactive); that for `NC(=O)COc1c(Br)cc(Br)cc1Br`, -25.4% (inactive).
Same read-out and setting: the value for `O=c1c2c(c(=O)c(=O)c1=O)Nc1ccccc1N2` was 15.7% (inactive).
